This is an account of results in PubChem BioAssay AID1851 (National Center for Advancing Translational Sciences (NCATS), 2009).

“And” between values parts separate entries of the source, which are not always exact repeats. Equal entries are not always repeated. Hit rate of the full screen: of about 16,000 compounds, about 4,000 (25%) were called active. Roughly 26% stayed inconclusive and do not appear here. The call rests on the fitted dose curve; in most records, active means well fitted curve in the direction sought with a large enough effect; inconclusive means small, poorly fitted or top-dose-only effect, or effect the other way; inactive means no such curve, though single readings can be large or run the other way. A selection follows. More than one record can exist for a structure, and the calls need not agree.
On the % scale 0 is the no-effect control and ±100 the full control effect.

The target in the experiment is Cytochrome P450 2C9 (Homo sapiens) (UniProt P11712). Description: Cytochrome panel assay with activity outcomes. The note with it: recombinant CYP, pro-luciferin dealkylation, luminescence, p450-cyp2c9; series mostly up to 57.1 µM.
Chain of Cytochrome P450 2C9 (Homo sapiens) (P11712 whole entry, looked up): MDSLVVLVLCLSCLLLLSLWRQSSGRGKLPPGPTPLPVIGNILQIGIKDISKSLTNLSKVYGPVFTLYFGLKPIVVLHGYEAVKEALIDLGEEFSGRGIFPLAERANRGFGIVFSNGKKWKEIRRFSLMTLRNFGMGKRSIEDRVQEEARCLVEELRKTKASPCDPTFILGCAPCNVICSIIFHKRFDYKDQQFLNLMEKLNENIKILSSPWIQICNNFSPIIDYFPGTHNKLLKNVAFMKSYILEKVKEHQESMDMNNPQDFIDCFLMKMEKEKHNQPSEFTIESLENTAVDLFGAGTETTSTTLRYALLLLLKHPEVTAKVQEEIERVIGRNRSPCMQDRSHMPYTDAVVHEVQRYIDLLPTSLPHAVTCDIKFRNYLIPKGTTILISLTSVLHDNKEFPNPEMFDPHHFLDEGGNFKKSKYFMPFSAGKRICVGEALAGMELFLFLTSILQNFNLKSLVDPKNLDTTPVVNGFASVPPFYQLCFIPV
As for `Cc1nnsc1SC(C)C(=O)O` (stereo unspecified), the AC50 entry is “inactive”.
With `COc1ccc(NC(=O)COC(=O)Cn2c(C)nc3ccccc32)cc1OC`, the AC50 entry is “inactive”.
On the same count and under the same terms, the same measure for `CCOC(=O)[C@H](CCc1ccccc1)N[C@@H](C)C(=O)N1CCC[C@H]1C(=O)O`: “inactive”; for `COc1ccc2c(c1)c(CC(=O)O)c(C)n2C(=O)c1ccccc1`: 10 µM (active); for `OC[C@H]1NC[C@@H](O)[C@@H](O)[C@H]1O`: “inactive”.
Still for that read-out and setting: next, `Cc1cc(NS(=O)(=O)c2ccc(NC(=O)CN3C(=O)c4ccccc4C3=O)cc2)nc(C)n1`: “inactive”; `CC(=O)OCC(=O)[C@@]1(O)CC[C@@H]2[C@H]3CCC4=CC(=O)C=C[C@]4(C)[C@]3(F)[C@@H](O)C[C@@]21C`: “inactive”.
The same measure, in the same setting: next, `CC(=O)Nc1ccc(Nc2ncnc3c2cnn3-c2ccccc2)cc1`: 0.891 µM (active); `Cc1ccc(NC(=O)c2cc(Cl)nc3ccccc23)cc1`: “inactive”.
Consider `CCN(Cc1ccccc1)Cc1cccc([N+](=O)[O-])c1`, for which the AC50 was 10 µM (active).
`O=C(O)c1ccc(NCc2nc3cc4ccccc4cc3[nH]2)cc1`: the activity, negative = inhibition was 8.12% [at 11.4 µM] (inactive).
As for `CC(/C=C/c1ccco1)=N/NC(=O)c1ccccc1Cl`, the AC50 result is “inactive”.
Same read-out and setting: next, `CCNc1ccc(Br)cc(C(=O)/C=C/c2ccc3c(c2)OCO3)c1=O`: 11.2 µM (active); `Cc1c(Cl)cccc1NC(=O)CCC(=O)NNC(=O)c1ccco1`: “inactive”.
Turning to `CN(C)c1nccc(N(Cc2ccccc2)Cc2ccccc2)c1C#N`, the half-maximal activity concentration (AC50) is 2.24 µM (active).
Still for that read-out and setting: the same measure for `Cc1cc(NC(=O)c2ccccc2Cl)no1`: “inactive”.
Turning to `C#CCN(C)CCCOc1ccc(Cl)cc1Cl`, the AC50 result was “inactive”.
Regarding `CCN(CC)C[C@@H](O)CN1CCCCc2nc(C)c(C)cc21`, the activity, negative = inhibition was -1.31% [at 11.4 µM] (inactive).
Take `CC(=O)OC[C@@H]1O[C@H](CCON=C(C)C)C=C[C@@H]1OC(C)=O`: the activity, negative = inhibition is 3.94% [at 11.4 µM] (inactive).
For the compound `N[C@@H](C(=O)O)c1ccc(C(=O)O)c(C(=O)O)c1`, the half-maximal activity concentration (AC50) was 12.6 µM (active) and inactive.
`Cc1ccccc1-c1cncnc1N1CCN(C)CC1`: the activity, negative = inhibition was 18.6% [at 2.29 µM] (inactive).
With `Cc1ccc(-c2cc(C(=O)NCc3ccco3)c3ccccc3n2)s1`, the AC50 is 3.98 µM (active).
On the same count and under the same terms, next, `COc1ccc(NC(=O)N2CC[C@@]3(CCCN(C(=O)c4cnccn4)C3)C2)cc1`: “inactive”.
`CC1=NS(=O)(=O)c2cc(Cl)ccc2N1`: the AC50 entry is “inactive”.
Still for that read-out and setting: the same measure for `O=C(Nc1ccc(C(=O)Nc2ccc(C(=O)Nc3ccc(S(=O)(=O)O)c4cc(S(=O)(=O)O)cc(S(=O)(=O)O)c34)cc2)cc1)Nc1ccc(C(=O)Nc2ccc(C(=O)Nc3ccc(S(=O)(=O)O)c4cc(S(=O)(=O)O)cc(S(=O)(=O)O)c34)cc2)cc1`: “inactive”; for `O=[N+]([O-])c1ccc(N2CCN(Cc3ccccc3)CC2)c(S(=O)(=O)N2CCOCC2)c1`: 17.8 µM (active).
Consider `CCOC(=O)N1CCC(NC(=O)c2cc(S(=O)(=O)N3CCCC3)cn2C)CC1`, for which the AC50 is 7.08 µM (active).
Same read-out and setting: next, `CCNc1ncc2nc(-c3cc(F)cc(F)c3)c(=O)n(-c3ccc(OC)cc3)c2n1`: “inactive”; `Cc1cc(NC(=O)c2cc(C(C)C)on2)no1`: “inactive”.
For the compound `COc1ccc(NC(=O)c2cc(S(=O)(=O)N3CCS(=O)(=O)CC3)ccc2Cl)cc1`, the AC50 entry was “inactive”.
In the case of `COc1ccc(-c2n[nH]c(C)c2-c2ccc(Cl)cc2)c(O)c1`, the half-maximal activity concentration (AC50) was 10 µM (active).
Take `COc1ccccc1NC(=O)N1CCCC1C(=O)NCc1ccc2c(c1)OCO2` (stereo unspecified): the AC50 entry was “inactive”.
Still for that read-out and setting: the same measure for `CCOc1ccc(CC(=O)C2C(=O)CCCC2=O)cc1OCC`: 7.08 µM (active); for `Cc1c(CC(C)(C)C(=O)O)n(Cc2ccc(Cl)cc2)c2ccc(F)cc12`: “inactive”.
Still for that read-out and setting: the same measure for `COC(=O)C1(CC(C)C)C=C2C(=C(C(C)C)C(=O)C2C)CN1` (stereo unspecified): 12.6 µM (active).
The same measure, in the same setting: next, `O=C(CC(=O)N/N=C\c1c(Cl)cccc1Cl)NCc1ccccc1`: “inactive”; `CCOC(=O)C1CCN(C(=O)C2CCN(S(=O)(=O)N3CCCC3)CC2)CC1`: “inactive”.
`O=C(CSc1nc2ccccc2s1)Nc1nccs1`: the AC50 result is “inactive”.
On the same count and under the same terms, next, `CCc1cccc2c(-c3ccccc3)c3c(nc12)OCC3`: 12.6 µM (active); `COc1cccc(Cn2c(=O)c(-c3cccc(C#N)c3)nc3cnc(Nc4ccccc4)nc32)c1`: “inactive”; `Cn1c(=O)n(-c2ccc(Cl)cc2)c(=O)c2c3c(sc21)COC(C)(C)C3`: 10 µM (active).
For `CCOC(=O)c1c(C)nc2sc3c(=O)n(-c4ccc(OC)cc4)nnc3c2c1-c1ccc(OC)cc1`, the AC50 was 10 µM (active).
As for `Oc1ccc(-c2[nH]ncc2-c2ccc(Cl)cc2)c(O)c1`, the half-maximal activity concentration (AC50) was 0.794 µM (active).
Regarding `O=C1[C@H]2[C@H]3[C@H](O)[C@H](O)C/C(=N/OC[C@@H](O)COCc4ccco4)[C@@H]3CC[C@@H]2C(=O)N1Cc1ccc2c(c1)OCO2`, the activity, negative = inhibition is 3.23% [at 11.4 µM] (inactive).
As for `CC(C)(S)[C@H](N)C(=O)O`, the activity, negative = inhibition is 3.44% [at 11.4 µM] (inactive).
As for `COc1ccc(Oc2ncc3nc(CCc4ccccc4)c(=O)n(CCC#N)c3n2)cc1`, the AC50 is 10 µM (active).
Same read-out and setting: the same measure for `Nc1ccc(Sc2cnn(-c3ccccc3)c(=O)c2Cl)cc1`: 1 µM (active); for `COc1ccc(/C=C(/C#N)C(=O)Nc2cc(C)ccc2C)cc1C(=O)O`: “inactive”.
Still for that read-out and setting: the same measure for `CCN(CC)CCc1nc(-c2ccccc2)no1`: “inactive”; for `NC[C@@H]1O[C@H](C23CC4CC(CC(C4)C2)C3)Cc2c1ccc(O)c2O`: “inactive”.
Same read-out and setting: next, `C=CCNc1oc(/C=C/c2ccccc2)nc1C#N`: 4.47 µM (active).
For the compound `CN(C)CCCN1c2ccccc2C(C)(C)c2ccccc21`, the activity, negative = inhibition was -4.58% [at 11.4 µM] (inactive).
On to `CCN1C(=O)[C@H]2[C@@H]3[C@H](O)[C@H](O)CC(=O)[C@H]3CC[C@H]2C1=O`, for which the activity, negative = inhibition was 17.2% [at 11.4 µM] (inactive) and 0.779% [at 11.4 µM] (inactive).
Turning to `O=C(O)c1ccc(CNCc2ccccc2)cc1`, the activity, negative = inhibition was 10.3% [at 11.4 µM] (inactive).
In the case of `O=S(=O)(O)c1cc(N=Nc2cccc3ccccc23)c(O)c2ncccc12`, the activity, negative = inhibition is -11.1% [at 11.4 µM] (inactive).
Regarding `Cc1nn(Cc2c(F)c(F)c(F)c(F)c2F)c(C)c1NC(=O)c1cccc(COc2ccccc2Cl)c1`, the concentration at half-maximal activity (AC50) is 8.91 µM (active).
The same measure, in the same setting: next, `CCOC(=O)Nc1ccc2c(c1)N(C(=O)CCN1CCN(C)CC1)c1ccccc1S2`: “inactive”.
Still for that read-out and setting: the same measure for `O=C(NCCCN1CCN(C2CCCCC2)CC1)Nc1ccccc1C(F)(F)F`: “inactive”.
For `CSc1nc(C)cc(Nc2ccc(O)c(CN3CCOCC3)c2)n1`, the activity, negative = inhibition is -8.69% [at 11.4 µM] (inactive).
Same read-out and setting: next, `O=C1C=C(Nc2nc(C(=O)O)cc(=O)[nH]2)c2ccccc2C1=O`: 8.04% [at 11.4 µM] (inactive).
For the compound `COCCCNC(=O)c1ccc2c(=O)n(CC3CCCO3)c(=S)[nH]c2c1` (stereo unspecified), the AC50 entry was “inactive”.
For `C[C@@H]1O[C@@H](O)[C@@H](O)[C@H](O)[C@H]1O`, the activity, negative = inhibition was 0.774% [at 11.4 µM] (inactive).
As to `C/C(CC(=O)NCc1ccco1)=N\NC(=O)Cc1ccccc1`, the AC50 entry was “inactive”.
The same measure, in the same setting: next, `CS(=O)(=O)N1CCN(c2ccccc2NC(=O)c2ccc(Br)o2)CC1`: 20 µM (active).
As to `CCCn1nc(Oc2nc(NCC)nc(NC(C)C)n2)ccc1=O`, the AC50 result is “inactive”.
Still for that read-out and setting: next, `COc1ccc2c(c1)C(=NN)c1cc(OC)ccc1-2`: 3.55 µM (active).
As to `CN1CCN(c2ncnc3ccc(-c4ccccc4Cl)cc23)CC1`, the activity, negative = inhibition was -20.9% [at 2.29 µM] (inactive).
Consider `CN1CCN(c2ccnc(-c3ccc(N(C)C)cc3)n2)CC1`, for which the activity, negative = inhibition was 4.88% [at 2.29 µM] (inactive).
For `CN(C)Cc1ccccc1-c1nc(N2CCOCC2)c2ccccc2n1`, the activity, negative = inhibition is 5.66% [at 2.29 µM] (inactive).
For the compound `CN(C)C(=O)c1ccc(-c2nccc(-n3ccnc3)n2)cc1`, the activity, negative = inhibition is 17.2% [at 2.29 µM] (inactive).
Take `O=C(Nc1cnn(Cc2ccc(Cl)cc2Cl)c1)c1cc(-c2cccs2)on1`: the AC50 is 8.91 µM (active).
On the same count and under the same terms, the same measure for `CCOc1ccc(OCc2ccc(C(=O)N3CCc4ccccc4C3)o2)cc1`: 5.01 µM (active).
In the case of `CC(C)(C)NC[C@@H](O)c1ccc(O)c(CO)n1`, the activity, negative = inhibition was 6.16% [at 11.4 µM] (inactive).
Consider `CC(=O)N1N=C(c2cccc([N+](=O)[O-])c2)OC1c1ccc(Cl)cc1Cl` (stereo unspecified), for which the AC50 is 1.26 µM (active).
As to `CN(C)Cc1ccc(C(C)(C)C)cc1-c1cc(C(C)(C)C)ccc1CN(C)C`, the activity, negative = inhibition was 4.33% [at 11.4 µM] (inactive).
Same read-out and setting: the same measure for `CCN1C(=O)[C@H]2[C@H]3[C@H](O)[C@H](O)C/C(=N/OC[C@@H](O)[C@H]4O[C@H]5OC(C)(C)O[C@H]5[C@@H]4O)[C@@H]3CC[C@@H]2C1=O`: 11.9% [at 11.4 µM] (inactive).
Take `Cn1c(=O)[nH]c(=O)c2c1nc(CN1CCOCC1)n2CCCO`: the AC50 entry is “inactive”.
On the same count and under the same terms, the same measure for `O=C(c1cccc(F)c1)N1CCC2(CC1)CCN(c1ncccn1)CC2`: 12.6 µM (active).
Same read-out and setting: next, `O=C(Nc1ccccc1)/C(=C\c1ccc2c(c1)OCO2)NC(=O)c1ccco1`: 10 µM (active).
On the same count and under the same terms, next, `COc1cccc(C(=O)Nc2nc3c(s2)CN(C)CC3)c1`: “inactive”; `CCN(c1ccc(NC(=O)COC(=O)c2ccc3ccccc3n2)cc1)C(C)C`: 20 µM (active).

Broadly, the AC50 is the concentration at which the activity in the assay is half-maximal.
